Laboratory results published in PubChem BioAssay (Tox21).
Activity calls are given as the source filed them. Calls come from the whole dose curve; as a rule, active = well fitted curve in the direction sought with a large enough effect in the repeat runs; inconclusive = weak or mixed curves; inactive = flat fitted curve, though single readings scatter.

Assay: qHTS assay to test for compound auto fluorescence at 535 nm (green) in HepG2 cells (AID 720675)
Conditions: green autofluorescence 485/535 nm, 1 h; series mostly up to 91.3 µM; fluorescence, % of fluorescein control: at the top concentration
% is set by controls: 0 for no effect and ±100 for the full control effect.

| SMILES | fluorescence, % of fluorescein control | outcome |
| --- | --- | --- |
| O=C(N/N=C/c1ccc([N+](=O)[O-])o1)c1cc([N+](=O)[O-])cc([N+](=O)[O-])c1O | 0.0002% [at 46 µM] (inactive) |  |
| C=CC(=O)OCC | 0.0826% [at 95.7 µM] (inactive) |  |
| C=CCc1ccccc1O | -0.0946% (inactive) |  |
| Nc1ccc2c(c1)Cc1ccccc1-2 | -0.0555% (inactive) |  |
| C[C@H]1[C@@H]2Cc3ccc(O)cc3[C@@]1(C)CCN2C | -0.0655% [at 203 µM] (inactive) |  |
| COC1=CC(=O)O[C@@H](/C=C/c2ccc3c(c2)OCO3)C1 | -0.0187% (inactive) |  |
| CCC(C)(C)c1ccc(O)c(C(C)(C)CC)c1 |  | inactive |
| O=C(O)c1cc(I)cc(I)c1I | -0.0658% [at 95.7 µM] (inactive) |  |
| CCCCCBr | -0.0553% [at 95.7 µM] (inactive) |  |
| O=S(=O)(Cl)Cl | -0.0658% (inactive) |  |
| O=C(O)C(O)C(O)C(=O)O (stereo not drawn) | -0.0026% (inactive) |  |
| Cc1ncc(C[n+]2csc(CCO)c2C)c(N)n1 |  | inactive |
| C[CH2][Hg][S]c1ccccc1C(=O)O |  | inactive |
| O=P(OCC(Br)CBr)(OCC(Br)CBr)OCC(Br)CBr (stereo not drawn) |  | inactive |
| CCCCCCCCCCCC[N+](C)(C)CCOc1ccccc1 |  | inactive |
| CCC1(CCC(C)C)C(=O)NC(=O)NC1=O | 0.031% (inactive) |  |
| O=[N+]([O-])O[C@H]1CO[C@H]2[C@@H]1OC[C@H]2O[N+](=O)[O-] | -0.16% [at 46 µM] (inactive) |  |
| CCC(C)Cl (stereo not drawn) | -0.0714% (inactive) |  |
| [Cl-].[Cl-].[Hg+2] |  | inactive |

| SMILES | fluorescence, % of fluorescein control | outcome |
| --- | --- | --- |
| CC1(C)[C@H](C(=O)O[C@H](C#N)c2cccc(Oc3ccccc3)c2)[C@@H]1C=C(Br)Br |  | inactive |
| OC[P+](CO)(CO)CO |  | inactive |
| O=C(O)c1cc(Cl)ccc1Cl | -0.0568% (inactive) |  |
| C[N+]1(CCC(C(N)=O)(c2ccccc2)c2ccccc2)CCCCC1 | 0.0068% [at 46 µM] (inactive) |  |
| COP(=O)(OC)OC(Br)C(Cl)(Cl)Br (stereo not drawn) |  | inactive |
| Nc1cccc2ccccc12 |  | inactive |
| O=C(Cc1ccccc1)c1ccccc1 | 0.0182% (inactive) |  |
| CCC1(CC)C(=O)NC(=O)NC1=O | 0.0346% [at 46 µM] (inactive) |  |
| CC(C)(C)N(NC(=O)c1ccc(Cl)cc1)C(=O)c1ccccc1 | 0.0946% (inactive) |  |
| CC(=O)NNc1ccccc1 | 0.0696% (inactive) |  |
| c1ccc2sc(SNC3CCCCC3)nc2c1 |  | inactive |
| CCC1CCC(=O)O1 (stereo not drawn) | -0.0109% [at 95.7 µM] (inactive) |  |
| O=C(O)CCCOc1ccc(Cl)cc1Cl |  | inactive |
| O=[N+]([O-])c1cc(Cl)c(Cl)cc1Cl | -0.0124% (inactive) |  |
| Nc1ccccc1C(=O)OCCc1ccccc1 |  | inactive |
| CC(C)(C)CC(C)(C)c1ccc(O)cc1 |  | inactive |
| CN1C(=O)CN=C(c2ccccc2)c2cc([N+](=O)[O-])ccc21 | 0.0428% [at 46 µM] (inactive) |  |
| NC(=S)c1c(Cl)cccc1Cl | 0.0055% (inactive) |  |
| CC(=O)OC(c1ccccc1)C(Cl)(Cl)Cl (stereo not drawn) | 0.184% (inactive) |  |

Assay: qHTS assay to test for compound auto fluorescence at 460 nm (blue) in HEK293 cells (AID 720678)
Conditions: blue autofluorescence 405/460 nm; series mostly up to 91.3 µM; fluorescence, % of triamterene: at the top concentration
Summary of the method: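 Cells were seeded and left to adhere for 4-5 hr at 37C. Compounds were then pin-transferred. After an overnight incubation at 37C under 5% CO2, intrinsic fluorescence at 405/460 nm was measured and referenced to triamterene.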

| SMILES | fluorescence, % of triamterene | outcome |
| --- | --- | --- |
| O=C(N/N=C/c1ccc([N+](=O)[O-])o1)c1cc([N+](=O)[O-])cc([N+](=O)[O-])c1O | -0.63% [at 46 µM] (inactive) |  |
| C=CC(=O)OCC | -0.0327% [at 95.7 µM] (inactive) |  |
| C=CCc1ccccc1O | 0.165% (inactive) |  |
| C[C@H]1[C@@H]2Cc3ccc(O)cc3[C@@]1(C)CCN2C | 0.0516% [at 203 µM] (inactive) |  |
| COC1=CC(=O)O[C@@H](/C=C/c2ccc3c(c2)OCO3)C1 | -0.0883% (inactive) |  |
| O=C(O)c1cc(I)cc(I)c1I | 0.0346% [at 95.7 µM] (inactive) |  |
| CCCCCBr | 0.0203% [at 95.7 µM] (inactive) |  |
| O=S(=O)(Cl)Cl | -0.113% (inactive) |  |
| Cc1ncc(C[n+]2csc(CCO)c2C)c(N)n1 |  | inactive |
| O=P(OCC(Br)CBr)(OCC(Br)CBr)OCC(Br)CBr (stereo not drawn) |  | inactive |
| CCCCCCCCCCCC[N+](C)(C)CCOc1ccccc1 |  | inactive |
| CCC1(CCC(C)C)C(=O)NC(=O)NC1=O | -0.147% (inactive) |  |
| O=[N+]([O-])O[C@H]1CO[C@H]2[C@@H]1OC[C@H]2O[N+](=O)[O-] | 0.0085% [at 46 µM] (inactive) |  |
| CCC(C)Cl (stereo not drawn) | 0.0395% (inactive) |  |
| [Cl-].[Cl-].[Hg+2] |  | inactive |
| CC1(C)[C@H](C(=O)O[C@H](C#N)c2cccc(Oc3ccccc3)c2)[C@@H]1C=C(Br)Br |  | inactive |

| SMILES | fluorescence, % of triamterene | outcome |
| --- | --- | --- |
| OC[P+](CO)(CO)CO |  | inactive |
| O=C(O)c1cc(Cl)ccc1Cl | 0.0082% (inactive) |  |
| C[N+]1(CCC(C(N)=O)(c2ccccc2)c2ccccc2)CCCCC1 | -0.252% [at 46 µM] (inactive) |  |
| Nc1cccc2ccccc12 |  | inactive |
| O=C(Cc1ccccc1)c1ccccc1 | -0.0171% (inactive) |  |
| CCC1(CC)C(=O)NC(=O)NC1=O | 0.0281% [at 46 µM] (inactive) |  |
| CC(C)(C)N(NC(=O)c1ccc(Cl)cc1)C(=O)c1ccccc1 | 0.0703% (inactive) |  |
| CC(=O)NNc1ccccc1 | 0.053% (inactive) |  |
| CCC1CCC(=O)O1 (stereo not drawn) | 0.102% [at 95.7 µM] (inactive) |  |
| O=C(O)CCCOc1ccc(Cl)cc1Cl |  | inactive |
| O=[N+]([O-])c1cc(Cl)c(Cl)cc1Cl | -0.234% (inactive) |  |
| Nc1ccccc1C(=O)OCCc1ccccc1 |  | inactive |
| CC(C)(C)CC(C)(C)c1ccc(O)cc1 |  | inactive |
| CN1C(=O)CN=C(c2ccccc2)c2cc([N+](=O)[O-])ccc21 | -0.472% [at 46 µM] (inactive) |  |
| NC(=S)c1c(Cl)cccc1Cl | -0.0354% (inactive) |  |
| CC(=O)OC(c1ccccc1)C(Cl)(Cl)Cl (stereo not drawn) | -0.014% (inactive) |  |

Assay: qHTS assay to test for compound auto fluorescence at 590 nm (red) in HEK293 cells (AID 720679)
Conditions: red autofluorescence 540/590 nm; series mostly up to 91.3 µM; fluorescence, % of fluorescent control: at the top concentration
Summary of the method: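 Each well held 2,000 HEK293 cells in medium containing 10% dialyzed FBS. Following 4-5 hr attachment at 37C, 23 nL test compound or DMSO was added; plates sat overnight, and red fluorescence (540/590nm) was recorded.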

| SMILES | fluorescence, % of fluorescent control | outcome |
| --- | --- | --- |
| O=C(N/N=C/c1ccc([N+](=O)[O-])o1)c1cc([N+](=O)[O-])cc([N+](=O)[O-])c1O | -0.0818% [at 46 µM] (inactive) |  |
| C=CC(=O)OCC | -0.838% [at 95.7 µM] (inactive) |  |
| C=CCc1ccccc1O | 0.457% (inactive) |  |
| Nc1ccc2c(c1)Cc1ccccc1-2 | -0.186% (inactive) |  |
| C[C@H]1[C@@H]2Cc3ccc(O)cc3[C@@]1(C)CCN2C | 0.0565% [at 203 µM] (inactive) |  |
| COC1=CC(=O)O[C@@H](/C=C/c2ccc3c(c2)OCO3)C1 | 0.0986% (inactive) |  |
| CCC(C)(C)c1ccc(O)c(C(C)(C)CC)c1 |  | inactive |
| O=C(O)c1cc(I)cc(I)c1I | -0.0503% [at 95.7 µM] (inactive) |  |
| CCCCCBr | 0.0304% [at 95.7 µM] (inactive) |  |
| O=S(=O)(Cl)Cl | 0.0954% (inactive) |  |
| O=C(O)C(O)C(O)C(=O)O (stereo not drawn) | 0.194% (inactive) |  |
| Cc1ncc(C[n+]2csc(CCO)c2C)c(N)n1 |  | inactive |
| C[CH2][Hg][S]c1ccccc1C(=O)O |  | inactive |
| O=P(OCC(Br)CBr)(OCC(Br)CBr)OCC(Br)CBr (stereo not drawn) |  | inactive |
| CCCCCCCCCCCC[N+](C)(C)CCOc1ccccc1 |  | inactive |
| CCC1(CCC(C)C)C(=O)NC(=O)NC1=O | -0.0392% (inactive) |  |
| O=[N+]([O-])O[C@H]1CO[C@H]2[C@@H]1OC[C@H]2O[N+](=O)[O-] | -0.0434% [at 46 µM] (inactive) |  |
| CCC(C)Cl (stereo not drawn) | 0.159% (inactive) |  |
| [Cl-].[Cl-].[Hg+2] |  | inactive |

| SMILES | fluorescence, % of fluorescent control | outcome |
| --- | --- | --- |
| CC1(C)[C@H](C(=O)O[C@H](C#N)c2cccc(Oc3ccccc3)c2)[C@@H]1C=C(Br)Br |  | inactive |
| OC[P+](CO)(CO)CO |  | inactive |
| O=C(O)c1cc(Cl)ccc1Cl | 0.22% (inactive) |  |
| C[N+]1(CCC(C(N)=O)(c2ccccc2)c2ccccc2)CCCCC1 | -0.604% [at 46 µM] (inactive) |  |
| COP(=O)(OC)OC(Br)C(Cl)(Cl)Br (stereo not drawn) |  | inactive |
| Nc1cccc2ccccc12 |  | inactive |
| O=C(Cc1ccccc1)c1ccccc1 | -0.0872% (inactive) |  |
| CCC1(CC)C(=O)NC(=O)NC1=O | 0.425% [at 46 µM] (inactive) |  |
| CC(C)(C)N(NC(=O)c1ccc(Cl)cc1)C(=O)c1ccccc1 | 0.198% (inactive) |  |
| CC(=O)NNc1ccccc1 | 0.439% (inactive) |  |
| c1ccc2sc(SNC3CCCCC3)nc2c1 |  | inactive |
| CCC1CCC(=O)O1 (stereo not drawn) | 0.348% [at 95.7 µM] (inactive) |  |
| O=C(O)CCCOc1ccc(Cl)cc1Cl |  | inactive |
| O=[N+]([O-])c1cc(Cl)c(Cl)cc1Cl | 0.227% (inactive) |  |
| Nc1ccccc1C(=O)OCCc1ccccc1 |  | inactive |
| CC(C)(C)CC(C)(C)c1ccc(O)cc1 |  | inactive |
| CN1C(=O)CN=C(c2ccccc2)c2cc([N+](=O)[O-])ccc21 | -0.303% [at 46 µM] (inactive) |  |
| NC(=S)c1c(Cl)cccc1Cl | -0.132% (inactive) |  |
| CC(=O)OC(c1ccccc1)C(Cl)(Cl)Cl (stereo not drawn) | 0.0313% (inactive) |  |
